Experimental data taken from article PMC4336329 (PLoS ONE, 2015).
The whole screen tested about 310,000 compounds, of which about 14,000 (4.5%) showed an effect of 50% or more. The effect is printed as a negative number. This excerpt belongs to a sample that is enriched for strong results.
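Further: peak tail current of the secondary pulse compared with the same well before compound.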

The molecules below were run against human ether-à-go-go-related gene (hERG) potassium channel (human, UniProt Q12809) (assay: primary screen, population patch clamp on CHO cells stably expressing hERG; higher = less effect of the substance).
Sequence of human ether-à-go-go-related gene (hERG) potassium channel (Q12809 whole entry, looked up): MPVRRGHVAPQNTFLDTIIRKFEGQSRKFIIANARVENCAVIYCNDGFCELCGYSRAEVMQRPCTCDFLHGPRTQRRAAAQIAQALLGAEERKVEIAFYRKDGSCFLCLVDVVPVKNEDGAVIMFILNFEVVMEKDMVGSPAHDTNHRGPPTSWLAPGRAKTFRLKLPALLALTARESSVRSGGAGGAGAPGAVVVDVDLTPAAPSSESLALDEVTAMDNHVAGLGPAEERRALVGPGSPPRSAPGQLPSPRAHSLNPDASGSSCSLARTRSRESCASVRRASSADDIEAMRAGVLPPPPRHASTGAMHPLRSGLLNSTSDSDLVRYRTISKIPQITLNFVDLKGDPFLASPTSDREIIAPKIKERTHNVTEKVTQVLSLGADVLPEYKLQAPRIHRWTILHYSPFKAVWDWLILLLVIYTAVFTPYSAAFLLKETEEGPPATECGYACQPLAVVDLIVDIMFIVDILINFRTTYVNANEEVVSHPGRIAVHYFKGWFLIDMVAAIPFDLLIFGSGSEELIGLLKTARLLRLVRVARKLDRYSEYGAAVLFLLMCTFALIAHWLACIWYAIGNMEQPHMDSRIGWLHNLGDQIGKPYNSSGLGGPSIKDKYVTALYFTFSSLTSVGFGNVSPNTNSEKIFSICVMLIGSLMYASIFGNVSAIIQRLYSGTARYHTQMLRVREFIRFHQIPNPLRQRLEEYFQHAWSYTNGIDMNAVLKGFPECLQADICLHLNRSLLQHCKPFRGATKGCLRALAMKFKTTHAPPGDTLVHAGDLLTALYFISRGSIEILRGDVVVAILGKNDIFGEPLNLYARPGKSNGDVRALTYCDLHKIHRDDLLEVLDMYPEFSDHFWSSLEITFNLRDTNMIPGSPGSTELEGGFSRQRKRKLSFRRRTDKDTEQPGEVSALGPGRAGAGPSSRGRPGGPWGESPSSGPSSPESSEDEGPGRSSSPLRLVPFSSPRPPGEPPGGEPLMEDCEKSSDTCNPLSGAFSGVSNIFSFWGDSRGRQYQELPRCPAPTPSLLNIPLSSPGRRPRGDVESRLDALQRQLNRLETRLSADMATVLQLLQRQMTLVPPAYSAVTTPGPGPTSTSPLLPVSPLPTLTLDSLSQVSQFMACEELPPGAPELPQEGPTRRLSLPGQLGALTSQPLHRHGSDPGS
`Cl.OC(COc1cccc(OCC(O)CN2CCOCC2)c1)CN1CCOCC1` (centres unmarked) was tested, and the “hERG current change (%, negative = inhibition) at 10uM” value was 7.41%. For `O=C(NCCCCCCCCCNC(=O)C(F)(F)F)C(F)(F)F`, the “hERG current change (%, negative = inhibition) at 10uM” value was -4.99%. `C=CCN(C(=O)Nc1ccc(Cl)cc1)C1CC(=O)N(c2ccc(OC)cc2)C1=O` (centres unmarked) was tested, and the “hERG current change (%, negative = inhibition) at 10uM” value was -14.8%. In the case of `O=C(COc1ccc(-c2ccccc2)cc1)N/N=C/c1ccccc1Br`, the “hERG current change (%, negative = inhibition) at 10uM” value is reported as 19.7%. `Cc1nc2scc(C)n2c(=O)c1S(=O)(=O)Nc1ccc(F)cc1` was tested, and the “hERG current change (%, negative = inhibition) at 10uM” value was -22.8%. With `COc1cc2ccccc2cc1C(=O)N1CCCC(C(F)(F)F)C1` (centres unmarked) the “hERG current change (%, negative = inhibition) at 10uM” value was -14.3%. `Br.CCCCN1C2=NCCCN2c2cc(C)c(C)cc21` was tested, and the “hERG current change (%, negative = inhibition) at 10uM” value was -65.4%. In the case of `COc1ccc(-c2noc(N3CCC(C(=O)NCc4ccc(F)cc4)CC3)n2)cc1`, the “hERG current change (%, negative = inhibition) at 10uM” value is reported as -20.4%. With `O=C(NCc1ccco1)c1ccc([N+](=O)[O-])cc1Cl` the “hERG current change (%, negative = inhibition) at 10uM” value was -3.96%. In the case of `CCc1ccc(NC(=O)CN2CCc3ccccc3C2)cc1`, the “hERG current change (%, negative = inhibition) at 10uM” value is reported as -34.2%. With `Cc1cc(NC(=O)c2c([N+](=O)[O-])cnn2C)no1` the “hERG current change (%, negative = inhibition) at 10uM” value was 14.2%. In the case of `Cc1ccc(C(CNS(=O)(=O)c2ccc(F)cc2)N2CCN(C)CC2)cc1` (centres unmarked), the “hERG current change (%, negative = inhibition) at 10uM” value is reported as -58.3%. For `O=C(NCCN1CCOCC1)c1cccc(S(=O)(=O)Nc2ccc(Br)cc2)c1`, the “hERG current change (%, negative = inhibition) at 10uM” value was -20.4%. In the case of `O=C(NCCC1=CCCCC1)c1ccc([N+](=O)[O-])cc1`, the “hERG current change (%, negative = inhibition) at 10uM” value is reported as -14.9%. `COc1ccc(N(CC(=O)O)S(=O)(=O)c2ccc(OC)c(OC)c2)cc1` was tested, and the “hERG current change (%, negative = inhibition) at 10uM” value was -29.6%. `Cc1sc2nc(CN3CCCC3)nc(N3CCC(C(N)=O)CC3)c2c1C` was tested, and the “hERG current change (%, negative = inhibition) at 10uM” value was -3.64%. With `COc1ccc(CC(=O)N2CCc3cc(OC)c(OC)cc3C2)cc1` the “hERG current change (%, negative = inhibition) at 10uM” value was -6.59%. For `Brc1ccc(CN2CCN(c3ccccn3)CC2)s1`, the “hERG current change (%, negative = inhibition) at 10uM” value was -5.6%. `COc1ccc(CCNC(=O)C(C)OC(=O)c2nsc(Cl)c2Cl)cc1OC` (centres unmarked) was tested, and the “hERG current change (%, negative = inhibition) at 10uM” value was 12.4%. In the case of `CCCc1nc(SCC(=O)NNC(=O)C2CCCCC2)c2ccccc2n1`, the “hERG current change (%, negative = inhibition) at 10uM” value is reported as -2.77%. In the case of `Cc1cc(N2CCN(C)CC2)nc2ccc(NC(=S)N3CCOCC3)cc12`, the “hERG current change (%, negative = inhibition) at 10uM” value is reported as -15.4%. `O=C(N/N=C/c1cccnc1)c1cc2ccccc2cc1O` was tested, and the “hERG current change (%, negative = inhibition) at 10uM” value was 5.26%. For `COc1ccc(C2c3ccc4ccccc4c3Oc3ncn(CCN(C)C)c(=N)c32)cc1` (centres unmarked), the “hERG current change (%, negative = inhibition) at 10uM” value was -77.2%. `O=c1c2ccccc2[nH]c(=S)n1CCN1CCCCC1` was tested, and the “hERG current change (%, negative = inhibition) at 10uM” value was -1.11%. With `C=CCn1c(SCCCc2ccccc2)nc2c1c(=O)[nH]c(=O)n2C` the “hERG current change (%, negative = inhibition) at 10uM” value was -26.1%. With `COCCn1c(SCC(=O)Nc2ccc(N3CCOCC3)cc2)nc2ccccc21` the “hERG current change (%, negative = inhibition) at 10uM” value was -4.58%. `O=C(CN1CCN(c2ccc(O)cc2)CC1)NC(c1ccccc1)c1ccccc1` was tested, and the “hERG current change (%, negative = inhibition) at 10uM” value was -50.8%. For `COc1ccc(-n2nc(C(=O)NCC(=O)NC(C)C)c3ccccc3c2=O)c(OC)c1`, the “hERG current change (%, negative = inhibition) at 10uM” value was 11.3%. In the case of `CCOC(=O)c1[nH]c2ccc(F)cc2c1NC(=O)CCN1CCSCC1`, the “hERG current change (%, negative = inhibition) at 10uM” value is reported as -22%. For `CN(C(=O)COC(=O)CSc1cc(Cl)ccc1Cl)c1c(N)n(Cc2ccccc2)c(=O)[nH]c1=O`, the “hERG current change (%, negative = inhibition) at 10uM” value was -0.021%. In the case of `COc1ccc(OCC(=O)N2CCN(C(=O)Cc3ccccc3)CC2)cc1`, the “hERG current change (%, negative = inhibition) at 10uM” value is reported as -32.5%. In the case of `CCCOc1ccc(CCc2n[nH]c(=S)n2Cc2ccccc2)cc1`, the “hERG current change (%, negative = inhibition) at 10uM” value is reported as -7.26%. In the case of `COC(=O)CCCC(=O)NC1CC(C)(C)Cc2c1cnn2-c1ccc(C)cc1` (centres unmarked), the “hERG current change (%, negative = inhibition) at 10uM” value is reported as -24.7%. `CC(=O)Cc1ccccc1OC(=O)c1ccco1` was tested, and the “hERG current change (%, negative = inhibition) at 10uM” value was 23.6%. In the case of `COCCNCCCCOc1ccc(Br)cc1C.O=C(O)C(=O)O`, the “hERG current change (%, negative = inhibition) at 10uM” value is reported as -36.7%. With `Cc1ccc(C)c(N2CCN(c3ncccc3[N+](=O)[O-])CC2)c1` the “hERG current change (%, negative = inhibition) at 10uM” value was 2.42%. `O=C(Nc1ccccc1)N(CCCN1CCOCC1)Cc1cccs1` was tested, and the “hERG current change (%, negative = inhibition) at 10uM” value was -40.1%. In the case of `CCCc1ccc2oc(C(=O)N(Cc3ccncc3)CC3CCCO3)c(C)c2c1` (centres unmarked), the “hERG current change (%, negative = inhibition) at 10uM” value is reported as -71.6%. `O=C(CSc1nnc(CNC(=O)c2ccccc2)o1)NCc1ccco1` was tested, and the “hERG current change (%, negative = inhibition) at 10uM” value was -0.224%. With `CCN(CC)S(=O)(=O)c1cccc(NC(=O)CNC2CCCCCC2)c1.O=C(O)C(=O)O` the “hERG current change (%, negative = inhibition) at 10uM” value was -60.8%. `CC1N(C)c2cc(NC(=O)c3ccco3)c(P(=O)(Nc3ccc([N+](=O)[O-])cc3)N3CCOCC3)cc2C1(C)C` (centres unmarked) was tested, and the “hERG current change (%, negative = inhibition) at 10uM” value was -56%. For `CCCC(=O)Nc1nnc(Cc2ccccc2)s1`, the “hERG current change (%, negative = inhibition) at 10uM” value was -0.72%. For `CN(C)CCCN(C(=O)c1ccc(S(=O)(=O)N2CCCCCC2)cc1)c1nc2cc3c(cc2s1)OCCO3.Cl`, the “hERG current change (%, negative = inhibition) at 10uM” value was -59.7%. With `CCOC(=O)c1cnc2ccc(OC)cc2c1NCCN1CCOCC1` the “hERG current change (%, negative = inhibition) at 10uM” value was -48.5%.
